Only a selection was taken, and hits are over-represented in it overall.
AmpC inh no detg = qHTS Inhibitors of AmpC Beta-Lactamase (assay without detergent) | 330,000 tested, 0.52% active | AmpC nitrocefin hydrolysis, absorbance 480 nm, 0.0001% Triton | P00811 | Potency, µM (highest dose often 57.1 µM), for the others: at the highest dose activity change, negative = inhibition, usual class: inhibitors;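 note: potency is the fitted concentration of half-maximal effect; plate controls were no compound for no effect and no enzyme for full effect; nearly all actives have a fitted effect of over 20% in size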
Target sequence (P00811 whole entry, looked up): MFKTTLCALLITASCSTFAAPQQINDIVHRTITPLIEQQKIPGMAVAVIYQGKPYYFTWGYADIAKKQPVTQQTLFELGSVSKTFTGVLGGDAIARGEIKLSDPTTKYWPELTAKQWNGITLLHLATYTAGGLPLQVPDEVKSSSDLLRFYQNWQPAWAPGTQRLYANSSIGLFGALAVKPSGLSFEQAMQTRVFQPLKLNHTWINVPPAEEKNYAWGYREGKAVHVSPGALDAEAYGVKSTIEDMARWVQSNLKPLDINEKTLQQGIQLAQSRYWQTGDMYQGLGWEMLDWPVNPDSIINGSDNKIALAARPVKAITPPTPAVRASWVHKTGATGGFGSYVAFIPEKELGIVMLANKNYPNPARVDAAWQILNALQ
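AmpC (5.3 nM in the dispensed reagent) in 20 mM phosphate pH 7.0 with 0.01% (detergent screen) or 0.0001% Triton X-100 was preincubated with compounds for 15 min at room temperature. Nitrocefin was then added from an 800 uM solution, and hydrolysis was followed at 480 nm.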
Shiga toxin inh = A qHTS for Small Molecule Inhibitors of Shiga Toxin; Vero cells, Shiga toxin protein synthesis inhibition reporter; inhibition, % at 38.7 µM; AID 2315, 2010; 290,000 tested, 9.2% active; in the data active = inhibition mostly above about 28%, no sharp cut-off; inactive = mostly below about 43%; note: 0% is about no effect
AmpC inh detg = qHTS Inhibitors of AmpC Beta-Lactamase (assay with detergent). AID 485294, 2010. AmpC hydrolysis of nitrocefin, absorbance 480 nm, 0.01% Triton. 370,000 tested, 0.041% active. Potency, µM (top dose mostly 114 µM), for the others: at the highest dose activity change, negative = inhibition, most hits filed as inhibitors;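 note: potency is the fitted concentration of half-maximal effect; 0% = no-compound wells and -100% = no-enzyme wells; nearly all actives have a fitted effect of over 25% in size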
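20 mM phosphate pH 7.0 + 0.01% (detergent screen) or 0.0001% Triton X-100; 5.3 nM AmpC reagent; cpd preinc 15 min RT; nitrocefin (800 uM stock) to start; A480 q20 s × 4 min; Activity was normalised to no-enzyme and no-compound control wells.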
AMA1-RON2 inh = qHTS for Inhibitors of AMA1-RON; Towards Development of Antimalarial Drug Lead: Primary Screen | 360,000 tested, 0.2% active | AlphaScreen AMA1-biotinylated RON2 peptide binding | Potency, µM (doses to about 58.2 µM), for the others: at the top dose activity change, negative = inhibition, most hits filed as inhibitors | AID 720542, 2013;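 note: potency is the fitted concentration of half-maximal effect; 0% = vehicle wells and -100% = peptide control; nearly all actives have a fitted effect of over 45% in size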
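AMA1 (3D7) with his tag at 25 nM final met compounds first, then biotinylated RON2 peptide at 25 nM; detection used donor plus acceptor beads, 10 µg/mL apiece, read by AlphaScreen after 30 min at room temperature.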
Cycloheximide cs = Cycloheximide Counterscreen for Small Molecule Inhibitors of Shiga Toxin. cell reporter, cycloheximide protein synthesis inhibition counterscreen. max response, %. 300,000 tested, 12% active; in the data active = max response mostly above about 13%, no sharp cut-off; inactive = mostly below about 14%; note: read at 38.3 µM for the half of the compounds with a filed dose; 0% is about no effect
SARS PLP yeast = qHTS of Yeast-based Assay for SARS-CoV PLP. S. cerevisiae expressing SARS-CoV PLpro, growth rescue. Potency, µM (titrated, usually from 32.9 µM), for inactives: at the top dose activity, positive = growth rescue, actives largely listed as activators. 330,000 tested, 0.19% active. AID 485353, 2010; calls by dose curve; note: potency is the fitted concentration of half-maximal effect; 0% is about no effect; nearly all actives have a fitted effect of over 55% in size
Starred values were filed as active, the others as inactive; ? = inconclusive; . = no result shown. Unless noted, calls come from the whole dose curve; as a rule, active = well fitted curve in the direction sought with a large enough effect; inconclusive = small, poorly fitted or top-dose-only effect, or another doubt; inactive = no such curve, though single readings can be large; an effect the other way counts as inactive or inconclusive.

SMILES	AmpC inh no detg	Shiga toxin inh	AmpC inh detg	AMA1-RON2 inh	Cycloheximide cs	SARS PLP yeast
O=C(Nc1ccc2nccnc2c1)c1cnccn1	-19%	47*	?	-7%	19*	8%
COc1cccc(C(=O)c2c[nH]c(C(=O)NCc3cccs3)c2)c1	-17%	11	-11%	2%	16*	-2%
COc1cc2ncnc(NCc3ccccc3F)c2cc1OC	-13%	-1	?	-11%	-2	-1%
Cn1nnnc1SCC(=O)Nc1nc2c(s1)CCCC2	-16%	70*	?	-8%	42*	3%
Cc1cccc(OCC(=O)OCC(=O)N2CCCc3ccccc32)c1C	5%	.	?	13%	.	-3%
CCOC(=O)c1[nH]c2ccc(OCC)cc2c1NC(=O)CN1CCC2(CC1)OCCO2	57%	13	8%	2%	9	0%
CCCCCCOc1ccc(CN2CCN(C)CC2)cc1	112%	134*	?	-10%	41*	-4%
O=C(c1cnn2c(C(F)(F)F)cc(-c3ccccc3)nc12)N1CCCCC1c1cccnc1 (stereo not given)	18%	-6	-6%	0%	-1	-2%
COc1ccc(OC)c2nc(-c3ccc4c(c3)OCO4)ccc12	29%	105*	-3%	6%	62*	-2%
O=c1oc2ccccc2cc1-c1ccc(O)cc1	-10%	69*	-9%	19%	118*	-40%
Cc1ccc(N/C=C/C(=O)c2ccccc2)cc1Br	-21%	.	?	-23%	54*	-1%
CCCCCCSc1nnc(N)s1	-19%	7	-11%	-15%	16	-3%
CN(C)S(=O)(=O)c1cccc(-n2sc3ccccc3c2=O)c1	35µM*	40	-2%	8%	17	-6%
COc1ccc(C(=O)Nc2ccc(S(=O)(=O)NCc3ccco3)cc2)cc1OC	-11%	14	-18%	-15%	-2	-3%
CN1CCN(C(=S)NC(=O)/C=C/c2cccs2)CC1	-17%	5	9%	1%	22*	1%
CC(C)(C)NC(=O)CSc1nnc(-c2c[nH]c3ccccc23)o1	0%	65*	1%	1%	28*	1%
Cc1ccc2oc(-c3cc(NC(=O)c4cccs4)cc(C)c3O)nc2c1	.	.	9%	.	.	.
Oc1c(Cl)cc(Cl)cc1C=Nc1ccc2c(c1)OCCO2	-14%	117*	-9%	0%	68*	-20%
Cc1ccc(-n2c(C)cc(C(=O)COC(=O)C3=NNC(=O)CC3)c2C)cc1	24%	13	3%	-7%	8	-5%
CCOc1ccccc1N1CCN(C(=O)c2cn(CC3CCCCC3)nn2)CC1	157%	142*	-5%	-8%	37*	-9%
COC(=O)CN1C(=O)C(C)(C)Oc2ccc(C(=O)NC3CCCC3)cc21	-10%	-7	-11%	12%	-1	-1%
Cn1c(CO)cnc1SCC(=O)c1ccc(F)cc1	-14%	75*	-1%	8%	24*	1%
C[C@@H]1COC(=O)[C@H](CC(=O)OC(C)(C)C)C/C=C\C[C@@H](CC(=O)N(CCO)Cc2ccccc2)C(=O)N1	177%	.	.	17%	.	-2%
COC(=O)c1ccc(CSc2nc3c([nH]c4ccccc43)c(=O)n2-c2ccc(F)cc2)o1	.	.	-4%	.	.	.
O=C(c1ccc2c(c1)OCO2)C1CCCN(Cc2cccc(C(F)(F)F)c2)C1 (stereo not given)	-3%	-15	9%	-5%	-1	?
SMILES	AmpC inh no detg	Shiga toxin inh	AmpC inh detg	AMA1-RON2 inh	Cycloheximide cs	SARS PLP yeast
Cc1ccc2oc(-c3cccc(N)c3)nc2c1	14%	58*	1%	-24%	26*	-10%
COc1cc(NC(=O)C[n+]2ccc(C(=O)c3ccccc3)cc2)cc(OC)c1	-10%	.	.	-2%	.	-8%
COc1cccc(C(=O)c2ncc(C(F)(F)F)cc2Cl)c1	-17%	34*	7%	2%	28	-1%
N#Cc1ccc(-c2csc(NC(=O)C3CC3)n2)cc1	-20%	30	?	-3%	12	3%
COc1cccc(CNC(=O)CCS(=O)(=O)c2ccc3c(c2)NC(=O)C(C)S3)c1 (stereo not given)	-12%	-11	?	1%	-7	-6%
COc1ccc(C2C(C(=O)Nc3cc(OC)c(OC)c(OC)c3)c3ccccc3C(=O)N2C)cc1 (stereo not given)	115%	-13	0%	3%	-3	2%
CC(C)CCNC(=O)C1(O)c2ccccc2NC(=O)N1c1ccc(Cl)cc1 (stereo not given)	-25%	6	-7%	-5%	10*	-1%
O=C(CCOc1ccccc1)Nc1ccccc1F	-2%	74*	0%	-8%	32*	0%
Cc1cc(=O)c(C(=O)OC(C)C(=O)NC(N)=O)nn1-c1ccc(Cl)cc1 (stereo not given)	5%	-6	4%	19%	8	5%
COC(=O)c1sc2nc(-c3ccco3)ccc2c1N	-32%	93*	?	-13%	68*	-10%
Cc1ccc(NC(=O)CC2SCCNC2=O)cc1[N+](=O)[O-] (stereo not given)	-13%	12	4%	4%	16*	0%
CCCCOC(=O)Nc1nnc(CC)s1	-8%	56*	-4%	-3%	43*	7%
CCC(=O)CCC(=O)c1ccc2ccccc2c1	-9%	125*	-8%	28%	55*	9%
Clc1ccc(OCCn2c(-c3ccco3)nc3ccccc32)cc1	-13%	-17	-8%	2%	7	-29%
C[C@@H]1COC(=O)CCC/C=C\C[C@@H](CC(=O)N(CCO)Cc2ccccc2)C(=O)N1	-13%	.	.	-7%	.	0%
CC(=O)Nc1cccc(NC(=O)c2cc3ccccc3o2)c1	-25%	49	-5%	-2%	33*	0%
CCOC(=O)c1cccc(NC(=O)c2cc3sccc3n2Cc2ccc(Cl)cc2)c1	.	.	7%	.	.	.
Cc1ccc(CCNc2ccc3ccccc3c2)cn1	.	.	.	-18%	.	.
COc1ccc(C(=O)NC2CCc3ccccc32)cc1OC1CCN(C(C)C)CC1 (stereo not given)	15%	47*	9%	3%	14*	-3%
Cc1cc(C=C2C(=O)NC(=O)NC2=O)c(C)n1-c1ccc2c(c1)OCO2	-31%	-5	-3%	-17%	-3	6%

Bioassay records deposited in PubChem by National Center for Advancing Translational Sciences (NCATS).
